Screening data from PubChem BioAssay.
ABCB6 inh 2: blocks the human ABCB6 transporter; Q9NP58; K562-ABCB6 porphyrin accumulation, flow cytometry, 1 h; stronger effect = lower value; fluorescence ratio to DMSO, % at 10 µM; 0.19% of 360,000 active; AID 602162;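 active = fluorescence ratio to DMSO below 75%, the collection mean minus 3 SD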;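 also: signal is porphyrin accumulated inside mitochondria; 100% equals median channel fluorescence of DMSO control wells; lower ratio means ABCB6 inhibition with less porphyrin fluorescence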
DAGLB inhibitor: diacylglycerol lipase beta (human) inhibition | Q8NCG7 | HEK293T DAGLB membrane lysate, EnzChek fluorogenic substrate | inhibition, % at 5.17 µM | 0.059% of 340,000 active; in the data active = inhibition above about 34%;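 also: 0% = enzyme with vehicle and 100% = wells lacking enzyme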
TMEM16A inh: blocks the mouse calcium-activated chloride channel TMEM16A; Q8BHY3; HEK293 TMEM16A/YFP iodide influx fluorescence, ionomycin; normalized B-score (activity score, 25-100; higher = stronger inhibition) at 10 µM; 1.2% of 310,000 active; AID 588511;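 active = ratio plate-corrected score three or more library SD toward inhibition, starting fluorescence score within five deviations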;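 also: score derived from kinetic fluorescence span divided by baseline fluorescence per well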
Target sequence (Q8BHY3 whole entry, looked up): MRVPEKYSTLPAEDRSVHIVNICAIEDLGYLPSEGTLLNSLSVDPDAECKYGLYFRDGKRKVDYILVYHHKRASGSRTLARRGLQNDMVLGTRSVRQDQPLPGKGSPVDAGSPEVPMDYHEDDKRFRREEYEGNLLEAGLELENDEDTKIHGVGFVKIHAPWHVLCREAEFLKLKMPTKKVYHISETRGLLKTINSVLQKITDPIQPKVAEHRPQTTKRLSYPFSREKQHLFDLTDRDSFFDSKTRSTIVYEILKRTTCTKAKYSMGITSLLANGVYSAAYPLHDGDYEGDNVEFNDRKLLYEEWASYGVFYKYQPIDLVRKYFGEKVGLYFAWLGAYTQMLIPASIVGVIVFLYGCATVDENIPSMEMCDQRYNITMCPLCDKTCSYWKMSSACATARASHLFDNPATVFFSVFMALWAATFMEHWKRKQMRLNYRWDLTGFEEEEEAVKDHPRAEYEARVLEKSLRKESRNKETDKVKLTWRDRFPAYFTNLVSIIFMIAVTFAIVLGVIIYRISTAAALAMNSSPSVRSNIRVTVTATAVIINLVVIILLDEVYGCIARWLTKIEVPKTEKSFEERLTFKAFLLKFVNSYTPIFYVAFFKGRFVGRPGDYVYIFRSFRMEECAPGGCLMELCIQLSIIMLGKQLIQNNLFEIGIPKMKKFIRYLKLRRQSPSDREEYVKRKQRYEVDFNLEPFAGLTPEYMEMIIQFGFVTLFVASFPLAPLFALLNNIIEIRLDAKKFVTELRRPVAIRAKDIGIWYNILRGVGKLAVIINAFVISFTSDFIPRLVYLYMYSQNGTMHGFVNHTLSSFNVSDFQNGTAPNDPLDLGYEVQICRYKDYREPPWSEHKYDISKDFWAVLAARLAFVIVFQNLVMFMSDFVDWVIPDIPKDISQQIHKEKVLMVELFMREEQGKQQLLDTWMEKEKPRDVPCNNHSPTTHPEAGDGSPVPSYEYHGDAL
hiPSC survival: enhancers of human iPSC single-cell survival; hiPSC single-cell survival, ATPlite luminescence; 100% = ROCK inhibitor wells, 0% = DMSO; survival enhancement, % at 20 µM; 0.044% of 360,000 active; AID 602274; in the data active = survival enhancement above about 18%;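 also: cells exposed to compounds for 16 hours before the ATP read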
TMEM16A act: activators or potentiators of mouse TMEM16A chloride channel | B-score at 10 µM | HEK293 TMEM16A/YFP-H148Q/I152L, iodide quench fluorescence; stronger effect = lower value | 0.3% of 340,000 active | AID 623877 | Q8BHY3;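 active = fluorescence-ratio B-score plate-corrected deviation score at least 3 library SD below zero, with starting fluorescence score within 5 deviations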;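 also: channel opened by trigger with iodide after compound preincubation; score built on the fluorescence ratio of max minus min over baseline; more negative score means more quench and so TMEM16A activation or potentiation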
* = called active by the depositor; i = inactive; . = no result given. Sampled rows, rich in hits. Any-hit rate of the full collection: about 1.5%.

SMILES	ABCB6 inh 2	DAGLB inhibitor	TMEM16A inh	hiPSC survival	TMEM16A act
O=C(NCc1ccc(N2CCCC2=O)cc1)c1cccc(Cl)c1	90	1	i	0	i
CC(C)NC(=O)c1cc2c(=O)n3ccccc3nc2s1	79	-3	i	0	i
O=C(Nc1ccccc1)Nc1ccc(Cl)c([N+](=O)[O-])c1	100	-3	100*	-1	i
CC(C)(C)c1ccc(C(=O)N2CCCC2c2cccs2)cc1 (stereo unspecified)	97	-8	i	-1	i
Cc1n[nH]c(C)c1CCc1nc2c3ccccc3nc(SCC(N)=O)n2n1	93	-1	.	-1	i
CCC(=O)N1CCC1(C)C(=O)Nc1ccc(F)cc1 (stereo unspecified)	103	.	.	-1	.
O=C(NCc1cccnc1)c1cn(CCc2ccccc2)nn1	98	-1	25*	0	i
CCOc1cc(Br)ccc1S(=O)(=O)N1CC(C)OC(C)C1 (stereo unspecified)	77	-3	i	-2	i
Cc1ccc(C(=O)c2no[n+]([O-])c2C(=O)c2ccc(C)cc2)cc1	67*	-4	i	-1	i
O=c1c(Cl)c(Cl)cnn1Cc1nnc(-c2ccccc2Br)o1	102	-5	.	26*	-13*
Cc1ccc(SCC(=O)Nc2ccc(N3CCN(C)CC3)c(F)c2)c(C)c1	96	0	i	0	i
O=S(=O)(Nc1cccnc1)c1ccc(Br)c2ccccc12	101	5	i	0	i
O=S(=O)(Nc1ccc(-c2ccc(N3CCOCC3)nn2)cc1)c1ccc(Cl)c(Cl)c1	94	2	25*	0	i
Cc1cc(OCC(=O)NCCc2cccc(F)c2)c2c(C)cc(=O)oc2c1	102	0	i	0	i
CN1CCN(NC(=O)Nc2ccc(Br)cc2Cl)CC1	102	3	i	0	i
COc1ccc(C(CNC(=O)c2ccc(C)c(S(=O)(=O)N3CCOCC3)c2)N2CCCC2)cc1 (stereo unspecified)	101	0	.	-2	i
Cc1cc(Cl)ccc1OC(C)C(=O)Nc1ccccc1N1CCOCC1 (stereo unspecified)	85	-10	100*	1	-20*
CN(C(=O)Cc1csc(-c2ccccc2)n1)c1c(N)n(Cc2ccccc2)c(=O)[nH]c1=O	101	4	i	0	i
COc1ccc(OC)c(C(c2nnnn2CCc2ccccc2)N2CCN(c3ccccc3)CC2)c1 (stereo unspecified)	86	-9	i	0	-8.5*
O=[N+]([O-])c1ccc(O)c(C2=NNC(c3ccccc3F)C2)c1 (stereo unspecified)	93	4	100*	1	i
COc1cc(C(=O)NCCOc2cccc(C)c2)c(Br)c(OC)c1OC	91	-5	i	-2	i
CC1(C)CC2(C)OC2C2(C1)N=NC(=Nc1ccccc1)O2 (stereo unspecified)	90	.	.	-2	.
Nc1nc(Cl)cc(N2CCC(c3cc(-c4ccc(Cl)cc4)n[nH]3)CC2)n1	98	0	100*	0	i
CN=C(Nc1ccc2c(c1)OCO2)SC1CC(=O)N(c2ccccc2)C1=O (stereo unspecified)	96	0	25*	9	i
CC(C)(C)c1ccc(C(O)c2ncc(-c3cccc(F)c3)[nH]2)cc1 (stereo unspecified)	95	.	.	-1	.
SMILES	ABCB6 inh 2	DAGLB inhibitor	TMEM16A inh	hiPSC survival	TMEM16A act
O=C(c1cc(COc2ccc3ncccc3c2)on1)N1CCCCCC1	93	-2	i	0	i
Nc1nc2c(ncn2[C@@H]2O[C@H](CNCc3ccc(Oc4cc(-n5cccn5)ncn4)cc3)[C@@H](O)[C@H]2O)c(=O)[nH]1	98	.	.	0	.
Cc1ccc(CC(=O)Nc2cccc(C(=O)Nc3c(C)n(C)n(-c4ccccc4)c3=O)c2)cc1C	99	0	.	2	.
Cc1ccc(C)c(N2CCN(C(=O)C3CCCN(S(=O)(=O)c4cnc[nH]4)C3)CC2)c1 (stereo unspecified)	98	1	i	1	i
CCCOc1ccc(C(=O)NNC(=S)NC(=O)c2ccccc2)cc1	92	0	100*	0	i
Cc1ccc(OCc2cc(C(=O)N3CCC(c4ccccc4Cl)C3)no2)cc1C (stereo unspecified)	100	-12	i	0	i
O=C(NNC(=S)NC(=O)c1cccc([N+](=O)[O-])c1)c1ccc(Br)cc1	93	-1	100*	0	i
CCS(=O)(=O)c1ncc(Cl)c(C(=O)Nc2ccc(S(=O)(=O)N3CCC(C)CC3)cc2)n1	44*	4	i	5	i
Cc1cc(C)n2c(SCC(=O)Nc3ccccc3C#N)nnc2n1	91	2	.	0	i
O=C(COC(=O)c1cc(S(=O)(=O)Nc2ccccc2Cl)ccc1O)Nc1nc2ccccc2s1	94	5	.	0	-42*
CC(C)(C)c1ccc(C(=O)CCCSC2=C(C#N)C(c3ccco3)C3=C(CCCC3=O)N2)cc1 (stereo unspecified)	57*	-12	i	-1	i
COc1cc(/C=C/c2nc3ccccc3s2)cc(OC)c1O	107	0	i	0	-6.9*
CN(Cc1cccs1)C(=O)CCCc1c[nH]c2ccccc12	109	2	i	-5	-6.3*
CCN(c1cccc(C)c1)S(=O)(=O)c1ccc2c(c1)CCN2C(C)=O	142	1	i	1	i
N#CC1=C(N)SC(N)=C(C#N)C1c1ccnc2ccccc12	91	-4	i	2	-28*
CS(=O)(=O)c1nc(-c2ccc(Br)cc2)cc(-c2ccccc2)c1C#N	89	9	i	-5	i
O=C(CCC1CCN(C(=O)C2CC=CCC2)CC1)Nc1ccccc1 (stereo unspecified)	97	0	.	-1	.
O=C(CC1CC2CCC1C2)NCCc1ccc(Cl)cc1 (stereo unspecified)	97	-5	i	0	i
O=C(/C=C/c1cccc(C(F)(F)F)c1)Nc1cccc(C(F)(F)F)c1	102	-12	100*	-1	-7.2*
O=S(=O)(N1CCCCC1)N1CCN(c2cc(Cl)ccc2Cl)CC1	88	-19	i	-2	-8*
Cc1cc(NC(=O)COC(=O)C2CCN(S(=O)(=O)c3cccc(Cl)c3Cl)CC2)no1	103	0	100*	0	i
